According to PubChem BioAssay AID1460 (National Center for Advancing Translational Sciences (NCATS), 2008):
Out of some 270,000 compounds screened, about 5,800 (2.1%) were called active. Where a call stands in place of a potency, no number is given. Another 16% or so got no clear call; they are omitted. This is one part of a sample in which actives are shown more often than they occur. Calls follow the shape of the dose curve; as a rule, active = well fitted inhibition curve with a large enough effect; inconclusive = small, poorly fitted or top-dose-only effect; inactive = flat fitted curve, though single readings scatter.

These compounds were tested against Microtubule-associated protein tau (Homo sapiens) (UniProt P10636) (assay: qHTS for Inhibitors of Tau Fibril Formation, Thioflavin T Binding). Conditions: recombinant tau K18 P301L (four-repeat tau fragment), heparin-induced fibrillization, ThT fluorescence; series mostly up to 57.4 µM.
Chain of Microtubule-associated protein tau (Homo sapiens) (P10636 561-689 P618L limits assumed): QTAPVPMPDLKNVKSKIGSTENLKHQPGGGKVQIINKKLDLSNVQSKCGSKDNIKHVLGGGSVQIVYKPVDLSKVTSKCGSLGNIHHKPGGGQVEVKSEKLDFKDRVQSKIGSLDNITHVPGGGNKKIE
Procedure, shortened: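 Heparin-induced (20 uM) aggregation of recombinant human K18 P301L tau, 15 uM unlabeled with 0.24 uM labeled, pH 7 acetate buffer, 6 hr at 37 C with compound. Fibrils quantified by 30 uM ThT fluorescence after 1 hr ambient incubation.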
Also: nearly all actives have a fitted effect of over 55% in size.
Potency is read from the fitted curve at half-maximal effect.

| Compound | Potency | activity, negative = inhibition |
| --- | --- | --- |
| Cc1nn(C(C)C(=O)Nc2ccc(C(C)C)cc2)c(=O)c2c1sc1ccccc12 (configuration not stated) | inactive | – |
| O=C(NNc1ccccn1)c1ccc(Cl)nc1 | inactive | – |
| COC(=O)c1scc(-c2ccccc2)c1S(=O)(=O)Nc1ccccc1 | inactive | – |
| COc1ccc(C2=NN(c3ccccc3)C(c3cccs3)C2)cc1 (configuration not stated) | inactive | – |
| COc1ccc(NC(=O)CCNS(=O)(=O)c2ccc3c(c2)CCCC(=O)N3)cc1Cl | inactive | – |
| O=C(c1ccc(Br)cc1)N(Cc1cccs1)c1ccc(F)cc1 | inactive | – |
| Cc1ccc(-n2c(C)cc(/C=N\NC(=O)CC(=O)NC(C)C)c2C)cc1 | inactive | – |
| CCCN(CCC)S(=O)(=O)c1ccc(C(=O)Nc2sc3c(c2C(=O)OC)CCN(CC)C3)cc1 | inactive | – |
| Cc1nn(-c2ccc(F)cc2)c(-n2cccc2)c1C(=O)N1CCN(c2ccccc2)CC1 | inactive | – |
| O=[N+]([O-])c1ccccc1Nc1ccc(O)cc1 | 22.4 µM (active) | – |
| O=C(Nc1ccccc1Cl)/C(Cl)=C(\Cl)S(=O)c1ccccc1 (configuration not stated) | 2.82 µM (active) | – |
| Cc1cccc(N=C2NN=C(c3c[nH]c4ccccc34)CS2)c1 | 2.82 µM (active) | – |
| CC1=C(C(=O)Nc2ccccc2)C(c2ccco2)C(C#N)=C(SCC(N)=O)N1 (configuration not stated) | inactive | – |
| Cc1ccc(OCC(=O)OCc2cc(=O)n3nc(C4CC4)sc3n2)cc1C | inactive | – |
| COc1cc(-c2cc3n(C)c(C)c(CCC(=O)Nc4ccc(F)cc4)c(=O)n3n2)cc(OC)c1OC | inactive | – |
| CC(=O)N1CCCc2cc(S(=O)(=O)N3CCC(C(=O)NCc4ccc(C)cc4)CC3)ccc21 | inactive | – |

| Compound | Potency | activity, negative = inhibition |
| --- | --- | --- |
| Cc1ccc(Cl)cc1NC(=O)c1ccccn1 | inactive | – |
| Cc1ccc(-c2csc(NNC(=O)c3ccccc3)n2)cc1 | 12.6 µM (active) | – |
| Cc1ccnc(-n2sc3ccccc3c2=O)n1 | 14.1 µM (active) | – |
| CSc1ccc(C2C(C(=O)Nc3ccccc3)=C(C)Nc3nc4ccccc4n32)cc1 (configuration not stated) | inactive | – |
| CC(=O)N1c2ccccc2CC1C(=O)N1CCN(c2ccc(F)cc2)CC1 (configuration not stated) | inactive | – |
| Cc1ccc(-c2csc(NC(=O)c3cccs3)n2)cc1 | inactive | – |
| COc1ccc(-c2nc(SCC(=O)N3CCCCC3C)n[nH]2)cc1 (configuration not stated) | inactive | – |
| Nc1c(-c2cccc(Cl)c2)cnn1-c1cccc([N+](=O)[O-])c1 | 12.6 µM (active) | – |
| Cc1ccc(C2C3=C(Nc4[nH]n(-c5ccccc5)c(=O)c42)c2ccccc2C3=O)cc1 (configuration not stated) | 7.94 µM (active) | – |
| COc1cc(/C=N\NC(=O)c2nonc2N)c(OC)cc1Br | inactive | – |
| CCOc1ccc(C(=O)/C=C/c2cn(CC(O)CN3CCCCCC3)c3ccccc23)cc1 (configuration not stated) | 12.6 µM (active) | – |
| CC(C)(C)c1ccc(S(=O)(=O)Nc2ccc(O)c(Sc3nc4ccccc4s3)c2)cc1 | inactive | – |
| COc1ccccc1Cc1nc2ccccc2nc1SCC(=O)N1CCCc2ccccc21 | inactive | – |
| COc1ccc(/C=C/NC(=O)Cc2ccc(OC)c(OC)c2)cc1 | – | -4.15% [at 11.5 µM] (inactive) |
| CCc1nnc2c3ccccc3nc(N3CCN(c4ccc(C)cc4C)CC3)n12 | inactive | – |
| COc1cc(NC(=O)c2cc(C3CC3)nc3c2c(C)nn3-c2ccccc2)cc(OC)c1 | inactive | – |
